Experimental data from PubChem BioAssay AID1010 (Sanford-Burnham Center for Chemical Genomics, 2008).
The whole screen tested about 48,000 compounds, of which about 160 (0.33%) were called active.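 The calls were made as follows: active = survival measured by cellular ATP above 50% at 15 µg/ml in the first screen; inactive = the rest.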 The list comes from a sample in which actives are over-represented; it also holds similar structures and randomly drawn compounds.

Assay: protection against thapsigargin ER stress killing – CSM14.1 cells, ATP luminescence, primary screen (AID 1010);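 also: cell death triggered by about 15 µM thapsigargin; ATP read 24 h after thapsigargin was added; plate controls were thapsigargin with DMSO for no effect and DMSO without thapsigargin for full effect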
Conditions: CSM14.1 thapsigargin ER stress survival, stronger effect = higher value, screened at 15 µg/mL (by protocol)

Compound	relative survival (cellular ATP)
COc1ccc(C2C3=C(CC(C)(C)CC3=O)Nc3ccccc3N2C(=O)c2ccc(Cl)cc2)cc1OC (configuration not stated)	59.4% (active)
O=S(=O)(/N=C/c1ccccc1)c1cccs1	1.2% (inactive)
O=C(N/C(=C/c1ccc(-c2cccc(C(F)(F)F)c2)o1)C(=O)N1CCOCC1)c1ccc(Cl)cc1	1% (inactive)
COc1cc(/C=N/n2cnnc2)cc(Br)c1OCCOc1ccc(C(C)(C)C)cc1	6.5% (inactive)
O=C(O)CCCNC(=O)c1ccccc1NC(=O)c1ccccc1	7.8% (inactive)
CC1=NN(c2ccc(S(N)(=O)=O)cc2)C(=O)/C1=C\c1ccc(-c2cc([N+](=O)[O-])ccc2C)o1	-4.8% (inactive)
CCCCCCCCC(=O)N/N=C/c1ccsc1C	2.5% (inactive)
CCSc1nnc2c(n1)OC(c1ccc(-c3ccc(Cl)cc3)o1)Nc1ccccc1-2 (configuration not stated)	4.5% (inactive)
COc1cc(OC)cc(C(=O)N/N=C(\C)CC(=O)Nc2ccccc2-c2ccccc2)c1	66% (active)
CC(=O)Nc1ccccc1NC(=O)COc1ccc(C)cc1C	6.5% (inactive)
CCO/N=C1/CC(c2ccccc2)Cc2onc(C)c21 (configuration not stated)	13.2% (inactive)
COC(=O)C1=C(C)N=c2s/c(=C\c3ccc(N(C)C)cc3)c(=O)n2C1c1ccccc1Cl (configuration not stated)	0.6% (inactive)
CC1(C)CC(=O)C2=C(C1)NC1=C(C(=O)CC(C)(C)C1)C2c1ccccc1Cl	9.2% (inactive)
COc1ccc(C2/C(=C(\O)c3ccccc3)C(=O)C(=O)N2CCCCCC(=O)O)c(OC)c1 (configuration not stated)	-3.4% (inactive)
O=C1C=CC(=O)N1Nc1c(Cl)cc(Cl)cc1Cl	-7.8% (inactive)
COc1ccccc1/C=N/NC(=O)c1cc(C23CC4CC(CC(C4)C2)C3)[nH]n1	3% (inactive)
CCOc1ccc(-n2c(O)c(C=C3C=CC=N3)c(=O)[nH]c2=O)cc1	2.3% (inactive)
Cc1cc(NC(=O)COC(=O)/C=C/c2ccc([N+](=O)[O-])cc2)no1	1.8% (inactive)
CC1=C(C(=O)Nc2ccccc2)C(c2ccc3c(c2)OCO3)NC(=S)N1 (configuration not stated)	10.1% (inactive)
CCN(C(=O)c1sc(NC(=O)c2ccc(Cl)cc2)c(C#N)c1C)C1CCCCC1	2.3% (inactive)
COc1cc(NC(=O)c2cc(Cl)c(OC)c(Cl)c2)ccc1NC(=O)c1ccco1	-1.3% (inactive)
O=C(CSc1nnc(-c2cccs2)n1-c1ccccc1)c1cccc([N+](=O)[O-])c1	-3.1% (inactive)
O=C(CCCN1C(=O)c2cccc3cccc(c23)C1=O)N1CCN(Cc2ccc3c(c2)OCO3)CC1	77.5% (active)
Cc1c(OCC(=O)c2ccc(F)cc2)ccc2c3c(c(=O)oc12)CCCC3	0.4% (inactive)
C=CCc1c(C)nc(-c2ccccc2)nc1Nc1ccc(C(=O)O)cc1	0.2% (inactive)
Cc1cc(OCC(=O)Nc2ccccc2C(N)=O)cc(C)c1Cl	2.7% (inactive)
CCN1C(=O)/C(=C\c2ccc(OC)c([N+](=O)[O-])c2)C(C(=O)OC)=C1C	11.8% (inactive)
